Potency and outcome data for 12 molecules are collected here from PubChem BioAssay (Tox21).

Test [1] can be described thus: qHTS assay to identify small molecule antagonists of the retinoid acid receptor (RAR) signaling pathway - cell viability counter screen (AID 1159551). Note: nearly all actives have a fitted effect of over 35% in size. Note: potency is the fitted concentration of half-maximal effect. The method in brief:
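C3RL4 cells were seeded overnight at 37 C, then treated with compounds plus 1 uM (final) retinol for 6 h at 37 C. Viability was read as ATP by CellTiter-Glo luminescence after 30 min at room temperature.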
Background: In qHTS, concentration-response curves come from the screen itself.

Test [2] in a line: qHTS assay to identify small molecule antagonists of the retinoic acid receptor (RAR) signaling pathway (AID 1159552; note: nearly all actives have a fitted effect of over 50% in size; note: potency is the fitted concentration of half-maximal effect). The essentials: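 Luminescent RARE reporter read-out in C3RL4 cells: 6 hr co-treatment at 37 C of test compounds with retinol at 1 uM final. Cells plated overnight beforehand; luciferase reagent incubated 30 min at room temperature before reading.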
Test [3] deals with Luciferin 4-monooxygenase (Photinus pyralis) (UniProt P08659). The experiment in a line: qHTS assay to identify small molecule inhibitors of firefly luciferase (AID 1224835). Note: nearly all actives have a fitted effect of over 25% in size. Note: potency is the fitted concentration of half-maximal effect. The essentials:
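Quantitative HTS format; KM concentrations of both substrates. Purified P. pyralis FLuc activity quantified from luminescence images.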

Test [4] in a line: qHTS assay to identify small molecule agonists of the constitutive androstane receptor (CAR) signaling pathway - cell viability counter screen (AID 1224836). Note: series mostly up to about 92 µM; nearly all actives have a fitted effect of over 45% in size. The method in brief: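 Cell viability multiplexed with the CAR agonist screen: CellTiter-Fluor fluorescence after 23 hr at 37 C. HepG2-CYP2B6-hCAR cells got compounds at 15 concentrations with PK11195 at 0.75 uM final.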

Test [5] deals with Nuclear receptor subfamily 1 group I member 3 (Homo sapiens) (UniProt Q14994). The experiment in a line: qHTS assay to identify small molecule antagonists of the constitutive androstane receptor (CAR) signaling pathway (AID 1224838). Note: nearly all actives have a fitted effect of over 40% in size. Note: potency is the fitted concentration of half-maximal effect. The essentials:
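HepG2 cells stably co-transfected with hCAR and a CYP2B6-2.2kb luciferase reporter were seeded 4 h before compound addition at 15 concentrations. Cells were stimulated with 50 nM CITCO (final) for 24 h at 37 C; luciferase luminescence was then read.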

Test [6] shares this target. The experiment in a line: qHTS assay to identify small molecule agonists of the constitutive androstane receptor (CAR) signaling pathway (AID 1224839).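 For activation: HepG2 cells stably carrying human CAR and a CYP2B6 luciferase reporter; series mostly up to about 92 µM.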 Note: nearly all actives have a fitted effect of over 15% in size. Note: potency is the fitted concentration of half-maximal effect. The essentials: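 Luminescent ONE-Glo read-out after 24 hr, 37 C exposure of double-stable HepG2-CYP2B6-hCAR reporter cells to a 15-point compound series, in the presence of 0.75 uM PK11195 (final).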
Test [7] can be described thus: qHTS assay to identify small molecule antagonists of the estrogen related receptor signaling pathway with the pleiotropic PPARgamma coactivator (PGC) from Tox21 10K library - cell viability counter screen (AID 1224840; active = well fitted cell-killing curve with a large enough effect in the repeat runs, not every such curve was filed as active; note: nearly all actives have a fitted effect of over 40% in size). The method in brief: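 PGC/ERR cells were seeded at 2,000 cells/well and left 6 hours at 37 C/5% CO2 before pin-tool addition of compounds in DMSO. After 17.5 hours at 37 C, CellTiter-Fluor was added and fluorescence read 30 minutes later.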

Test [8] has as its target Thyrotropin receptor (Homo sapiens) (UniProt P16473). The experiment in a line: qHTS assay to identify small molecule agonists of the thyroid stimulating hormone receptor (TSHR) signaling pathway (AID 1224843; calls by dose curve; note: nearly all actives have a fitted effect of over 45% in size; note: potency is the fitted concentration of half-maximal effect). The method in brief:
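Cell line HEK293 with TSHR; density 800/well. Exposure 30 min RT. Readout HTRF cAMP (cAMP-d2/anti-cAMP-cryptate), 1 h RT before reading.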

Test [9] can be described thus: qHTS assay to identify small molecule antagonists of the constitutive androstane receptor (CAR) signaling pathway - cell viability counter screen (AID 1224837). Note: nearly all actives have a fitted effect of over 45% in size. Note: potency is the fitted concentration of half-maximal effect. The essentials:
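HepG2 cells stably expressing hCAR and a CYP2B6-2.2kb reporter were plated and pre-incubated 4 hr at 37 C/5% CO2, then given compounds at 15 concentrations plus 50 nM CITCO (final). After 23 hr, viability was read by CellTiter-Fluor fluorescence.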

A short description of test [10]: qHTS assay to identify small molecule agonists of the hypoxia (HIF-1) signaling pathway - cell viability counter screen (AID 1224844; calls by dose curve; note: nearly all actives have a fitted effect of over 50% in size; note: potency is the fitted concentration of half-maximal effect). The method in brief: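 HRE-bla ME-180 cells in medium with 0.5% dialyzed FBS were preincubated 5 hrs at 37C, exposed to compounds for 17 hrs, then viability was read as CellTiter-Glo luminescence after 30 min at room temperature, in the reporter wells.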

The nature of test [11]: qHTS assay to identify small molecule agonists of H2AX (AID 1224845; active = well fitted activation curve with a large enough effect in the signal ratio in the repeat runs, not every such curve was filed as active; the % refers to the signal ratio; note: potency is the fitted concentration of half-maximal effect). The essentials: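 Wild-type CHO-K1 cells plated overnight, then exposed 3 hr at 37C to compounds at 15 concentrations (0.76% DMSO). Lysed, then HTRF anti-pH2AX(S139)-cryptate/anti-H2AX-d2 detection after 24 hr at room temperature; emissions 665 and 620 nm.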
The nature of test [12]: qHTS assay to identify small molecule agonists of the estrogen related receptor signaling pathway with the pleiotropic PPARgamma coactivator (PGC) from Tox21 10K library (AID 1224842). Note: nearly all actives have a fitted effect of over 15% in size. The essentials:
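PGC/ERR reporter cells (NTP line) were seeded 2,000 per well, rested 6 h at 37 C/5% CO2, then pin-dosed with compounds in DMSO for 18 h at 37 C; luciferase read by One-Glo luminescence after 30 min at room temperature.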

Test [13] in a line: qHTS assay to identify small molecule agonists of the retinoic acid receptor (RAR) signaling pathway (AID 1159553). The method in brief: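 C3RL4 cells carrying a RARE luciferase reporter were plated overnight at 37 C, then exposed to compounds in DMSO for 6 hr at 37 C and 5% CO2. Luminescence was read 30 min after luciferase reagent addition at room temperature.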
Test [14] is described as follows: qHTS assay to identify small molecule antagonists of the estrogen related receptor (ERR) signaling pathway - cell viability counter screen (AID 1224818).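 Note: series mostly up to about 46 µM; viability measured after 17.5 h of compound exposure.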 The method in brief:
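ERR reporter cells plated 6 h at 37 C/5% CO2, then compounds in DMSO pin-transferred and incubated 17.5 h at 37 C. Viability read as CellTiter-Fluor fluorescence after 30 min at 37 C.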

A short description of test [15]: qHTS assay to identify small molecule agonists of the estrogen related receptor (ERR) signaling pathway (AID 1224820). The essentials: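 Cells: ERR line from NTP, 2,000/well. Pre-incubation 6 h, 37 C/5% CO2. Compound (DMSO) pin transfer, 18 h 37 C. One-Glo, 30 min RT, luminescence.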
A short description of test [16]: qHTS assay to identify small molecule agonists of the estrogen related receptor signaling pathway with the pleiotropic PPARgamma coactivator (PGC) (AID 1224823). The essentials: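 Steps: plate PGC/ERR cells at 2,000 cells/well; incubate 6 h, 37 C/5% CO2; pin-transfer compounds (DMSO); incubate 18 h, 37 C; add One-Glo; 30 min RT; read luminescence.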
Test [17] in a line: qHTS assay to identify small molecule antagonists of the estrogen related receptor (ERR) signaling pathway (AID 1224819;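 note: luminescence from an ERR-driven luciferase reporter measured with One-Glo reagent; series mostly up to about 46 µM; nearly all actives have a fitted effect of over 50% in size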). The method in brief: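 ERR reporter cells were plated at 2,000 cells/well and left 6 h at 37 C/5% CO2 before pin-tool transfer of compounds in DMSO. After 18 h at 37 C, One-Glo was added and luminescence was read 30 min later at room temperature.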
For test [18], the system named is estrogen-related receptor alpha (ERRalpha) with PGC-1alpha coactivator, human. The experiment in a line: qHTS assay to identify small molecule antagonists of the estrogen related receptor signaling pathway with the pleiotropic PPARgamma coactivator (PGC) (AID 1224821; calls by dose curve;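 note: series mostly up to about 46 µM; lower luminescence signal means antagonism of PGC/ERR signalling; nearly all actives have a fitted effect of over 50% in size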). The method in brief:
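Luminescent read-out (One-Glo, 30 min at room temperature) following 18 h treatment of PGC/ERR cells at 37 C with compounds delivered in DMSO. Cells had settled 6 h at 37 C/5% CO2 before dosing.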

Test [19] is described as follows: qHTS assay to identify small molecule antagonists of the estrogen related receptor (ERR) signaling pathway from Tox21 library - cell viability counter screen (AID 1224834). Note: nearly all actives have a fitted effect of over 30% in size. The method in brief: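 ERR reporter cells were plated 6 h before compound addition, then exposed to test compounds in DMSO for 17.5 h at 37 C. Viability was read as CellTiter-Fluor fluorescence after a 30-minute incubation at 37 C.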

Results filed as inconclusive are left out. Active and inactive are the calls of the source. Unless noted, calls come from the whole dose curve; as a rule, active = well fitted curve in the direction sought with a large enough effect in the repeat runs; inconclusive = weak or mixed curves; inactive = no such curve, though single readings can be large; an effect the other way counts as inactive or inconclusive.

Thyrotropin receptor (Homo sapiens), sequence (P16473 whole entry, looked up): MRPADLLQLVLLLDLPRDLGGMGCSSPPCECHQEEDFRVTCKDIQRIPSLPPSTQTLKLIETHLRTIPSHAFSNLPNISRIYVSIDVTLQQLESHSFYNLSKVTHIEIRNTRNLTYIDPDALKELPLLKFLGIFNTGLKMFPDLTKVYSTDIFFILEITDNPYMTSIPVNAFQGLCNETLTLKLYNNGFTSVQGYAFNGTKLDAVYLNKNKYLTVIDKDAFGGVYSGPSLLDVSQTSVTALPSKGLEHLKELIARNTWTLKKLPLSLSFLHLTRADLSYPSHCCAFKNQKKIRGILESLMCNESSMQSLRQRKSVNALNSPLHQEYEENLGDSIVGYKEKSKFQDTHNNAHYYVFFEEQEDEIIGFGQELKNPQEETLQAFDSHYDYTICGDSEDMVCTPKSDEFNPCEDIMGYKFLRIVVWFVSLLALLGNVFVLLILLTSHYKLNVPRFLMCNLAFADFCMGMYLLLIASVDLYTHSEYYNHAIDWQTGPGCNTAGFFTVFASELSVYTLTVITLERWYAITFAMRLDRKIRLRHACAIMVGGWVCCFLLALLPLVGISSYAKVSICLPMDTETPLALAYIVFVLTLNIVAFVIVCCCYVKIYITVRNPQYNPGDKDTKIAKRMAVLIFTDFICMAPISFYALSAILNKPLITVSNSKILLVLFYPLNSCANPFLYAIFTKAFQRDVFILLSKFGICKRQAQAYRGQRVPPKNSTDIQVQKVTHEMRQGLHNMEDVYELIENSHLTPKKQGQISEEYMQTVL
Nuclear receptor subfamily 1 group I member 3 (Homo sapiens), sequence (Q14994 whole entry, looked up): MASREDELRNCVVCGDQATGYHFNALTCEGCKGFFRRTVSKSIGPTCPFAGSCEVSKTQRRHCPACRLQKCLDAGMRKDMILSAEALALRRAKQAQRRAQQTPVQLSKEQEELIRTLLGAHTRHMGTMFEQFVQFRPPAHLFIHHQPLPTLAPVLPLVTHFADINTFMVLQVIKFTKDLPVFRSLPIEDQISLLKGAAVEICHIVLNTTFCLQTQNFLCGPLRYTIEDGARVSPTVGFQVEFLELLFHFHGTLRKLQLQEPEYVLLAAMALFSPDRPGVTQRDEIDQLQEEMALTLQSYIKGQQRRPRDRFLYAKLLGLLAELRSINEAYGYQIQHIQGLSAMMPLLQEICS
Luciferin 4-monooxygenase (Photinus pyralis), sequence (P08659 whole entry, looked up): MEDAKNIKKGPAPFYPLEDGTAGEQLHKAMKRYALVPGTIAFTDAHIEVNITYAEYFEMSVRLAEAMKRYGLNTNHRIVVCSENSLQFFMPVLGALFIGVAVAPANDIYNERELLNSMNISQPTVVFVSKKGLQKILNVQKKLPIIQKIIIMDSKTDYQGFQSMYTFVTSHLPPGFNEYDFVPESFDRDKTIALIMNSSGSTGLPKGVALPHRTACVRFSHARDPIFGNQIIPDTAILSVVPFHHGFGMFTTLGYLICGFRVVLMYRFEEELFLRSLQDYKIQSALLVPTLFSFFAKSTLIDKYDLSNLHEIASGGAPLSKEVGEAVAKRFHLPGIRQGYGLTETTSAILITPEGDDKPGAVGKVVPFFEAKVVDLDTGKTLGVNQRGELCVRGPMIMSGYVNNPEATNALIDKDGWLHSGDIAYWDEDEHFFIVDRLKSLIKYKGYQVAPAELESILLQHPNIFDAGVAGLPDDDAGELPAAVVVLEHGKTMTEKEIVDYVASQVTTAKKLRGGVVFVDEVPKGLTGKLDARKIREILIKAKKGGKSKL

On to `CNC(C)Cc1ccc2c(c1)OCO2` (stereo not drawn), for which the Potency result in test [1], in [2], in test [3], in [4], in test [5] and in test [6] was “inactive” in each case. Further, the Potency entry in test [7] and in [8] was “inactive” each time.
For the molecule `Nc1ccc([N+](=O)[O-])cc1Cl`, the Potency entry in test [1], in [2], in [9], in [7], in test [8] and in test [10] was “inactive” throughout. In test [11], the Potency entry was “inactive”.
Take `CSCCCN=C=S`: the Potency result in test [1], in test [2], in [3], in test [7], in test [12] and in test [8] was “inactive” each time. Further, in test [11], the Potency result is “inactive”.
Turning to `CCS(=O)(=O)c1cccnc1S(=O)(=O)NC(=O)Nc1nc(OC)cc(OC)n1`, the Potency result in [1], in [2], in test [3], in test [4], in [9] and in test [5] was “inactive” each time. The Potency entry in [7], in [12], in [8] and in test [10] was “inactive” each time. For the same molecule, in test [6], the Potency was 54.5 µM (active).
Turning to `c1cc[c]([Sb]([c]2ccccc2)[c]2ccccc2)cc1`, the Potency entry in test [1], in test [3], in [4], in test [9], in [8] and in test [10] was “inactive” throughout. The values for the Potency in test [2] and in test [6] were 61.1 µM (active) and 15.4 µM (active), respectively.
For `CC(C)Oc1cccc(NC(=O)c2ccccc2C(F)(F)F)c1`, the Potency entry in test [1], in test [13], in test [3], in test [4], in [9] and in test [7] was “inactive” in each case. For the same molecule, the Potency result in test [12] and in [11] was “inactive” in each case. The molecule was called inactive in test [14], in test [15] and in test [16]. Further, in [6], the Potency is 61.1 µM (active).
For the molecule `CCOCCOC(C)=O`, the Potency entry in [1], in [13], in test [17], in test [18], in test [19] and in test [3] was “inactive” in each case. Further, the Potency result in test [4], in [9], in [7], in test [12], in [8] and in [10] was “inactive” in each case. Besides, the Potency result in [11] is “inactive”. For the same molecule, the call in [14], in [15] and in test [16] was inactive.
On to `CCc1ccccc1C`, for which the Potency entry in [1], in test [2], in test [3], in test [4], in test [9] and in test [7] was “inactive” in each case. In addition, the Potency entry in test [12], in test [8] and in test [10] was “inactive” in each case.
Consider `Cc1cccc(OP(=O)(Oc2cccc(C)c2)Oc2cccc(C)c2)c1`, for which the Potency result in test [1], in [2], in test [3], in [4], in test [9] and in test [7] was “inactive” throughout. The Potency entry in test [8] and in test [10] was “inactive” throughout. Further, the Potency in [6] is 30.6 µM (active).
On to `BrCC(Br)c1ccccc1` (stereo not drawn), for which the Potency entry in [1], in test [2], in [19], in test [4], in [7] and in [8] was “inactive” each time. Moreover, the Potency entry in [10] and in test [11] was “inactive” throughout.
As for `N#CCc1ccc(Cl)cc1`, the Potency entry in test [1], in [2], in test [3], in test [4], in test [9] and in [7] was “inactive” throughout. Moreover, the Potency entry in test [12] and in [10] was “inactive” throughout.
Turning to `N#CCCC(Br)(C#N)CBr` (stereo not drawn), the Potency in [1] is 68.6 µM (active); in test [2], 21.7 µM (active); in test [3], 35.6 µM (active); in test [9] it was 61.1 µM (active); in test [5], 68.6 µM (active); in [8], 4.86 µM (active). Besides, the results for the Potency in test [10] and in [11] were 19.5 µM (active) and 35.7 µM (active), respectively. Also, the Potency result in [6] and in [12] was “inactive” each time.
